Bioassay records as filed in PubChem BioAssay.
PLK1 PBD inh – PLK1 (human) polo-box domain binding inhibition; Plk1 PBD binding of FITC phosphopeptide, fluorescence polarization; Potency, µM, actives largely listed as inhibitors; 2.8% of 360,000 active; AID 720504; also: series mostly up to about 57 µM; nearly all actives have a fitted effect of over 65% in size
Target sequence (P53350 whole entry, looked up, the tested form may be a part): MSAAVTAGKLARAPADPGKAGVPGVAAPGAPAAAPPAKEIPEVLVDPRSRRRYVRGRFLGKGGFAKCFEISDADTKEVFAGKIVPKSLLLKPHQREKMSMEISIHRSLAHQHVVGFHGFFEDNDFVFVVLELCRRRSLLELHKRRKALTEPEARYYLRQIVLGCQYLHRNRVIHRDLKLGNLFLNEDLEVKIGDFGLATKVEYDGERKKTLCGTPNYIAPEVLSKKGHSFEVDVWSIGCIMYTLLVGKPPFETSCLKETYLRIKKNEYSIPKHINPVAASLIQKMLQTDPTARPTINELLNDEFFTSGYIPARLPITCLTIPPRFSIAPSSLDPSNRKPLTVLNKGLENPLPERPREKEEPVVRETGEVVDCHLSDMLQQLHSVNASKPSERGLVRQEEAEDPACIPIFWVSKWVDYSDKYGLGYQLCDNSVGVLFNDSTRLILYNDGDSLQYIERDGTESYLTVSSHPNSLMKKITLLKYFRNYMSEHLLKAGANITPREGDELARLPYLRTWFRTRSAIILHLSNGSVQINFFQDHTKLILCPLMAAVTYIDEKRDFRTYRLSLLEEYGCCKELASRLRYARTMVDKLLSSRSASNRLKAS
VDR inhibitor – inhibitors of human vitamin D receptor | P11473 | VDR-SRC2-3 peptide fluorescence polarization, 2 h | Potency, µM, actives largely listed as inhibitors | 0.93% of 400,000 active
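After 23 nl compound addition and a short centrifugation, plates sat for 2 hours at ambient temperature; polarization of fluorescence then indicated loss of VDR binding to peptide SRC2-3.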
TDP1 inh – inhibitors of human tyrosyl-DNA phosphodiesterase TDP1. Q9NUW8. recombinant TDP1, AlphaScreen DNA substrate cleavage. Potency, µM (top dose mostly 130 µM), actives largely listed as inhibitors. 0.28% of 350,000 active; also: nearly all actives have a fitted effect of over 40% in size
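Recombinant human Tdp1 (E. coli-expressed, 1 nM final) preincubated with compounds 15 min at room temperature, then 5'-biotin/3'-phosphotyrosine-FITC DNA substrate (15 nM final) added for 5 min. AlphaScreen beads (10 ug/ml final) added 10 min; cleavage lowers signal.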
ASM inhibitor – human S-ASM enzyme inhibition. P17405. placental ASM, HMU-PC fluorogenic substrate, 60 min. Potency, µM (titrated, usually from 57.5 µM), usual class: inhibitors. 0.006% of 340,000 active. AID 504937
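Human placenta-derived ASM preincubated with compound 10 min at room temperature, then reacted with 9 uM (final) fluorogenic HMU-PC substrate for 60 min at 37 C. Stop solution raises pH to 10; fluorescence read at Ex 386/Em 447 nm.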
Pin1 inh – human Pin1 inhibition; 0.009% of 390,000 active; AID 504891; Potency, µM (series often up to 115 µM), usual class: inhibitors; Pin1 FP peptide displacement, HiFluor488, 10 min; active = well fitted inhibition curve with a large enough effect in the polarisation, with a control signal flat, not every such curve was filed as active; inconclusive = small, poorly fitted or top-dose-only effect, or effect the other way, or a change in a side signal; inactive = no such curve, though single readings can be large or run the other way; the % refers to the polarisation
Target sequence (Q13526 whole entry, looked up): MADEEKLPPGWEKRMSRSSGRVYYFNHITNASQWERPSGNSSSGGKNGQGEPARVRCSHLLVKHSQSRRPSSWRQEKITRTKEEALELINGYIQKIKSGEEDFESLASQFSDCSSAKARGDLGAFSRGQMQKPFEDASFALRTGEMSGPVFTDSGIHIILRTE
Tb PFK block – inhibitors of T. brucei phosphofructokinase. Potency, µM (doses to about 57.5 µM), actives largely listed as inhibitors. 0.17% of 330,000 active. T. brucei PFK, ADP-Glo luminescence. O15648; also: nearly all actives have a fitted effect of over 60% in size
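Luminescent ADP detection (ADP-Glo, two-step: ATP depletion then ADP-to-ATP conversion for luciferase) reported PFK activity after 45 min room-temperature reaction of 1.25 nM enzyme with 0.5 mM F6P and 0.1 mM ATP at pH 8.0.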
Each line names hits and unclear results; the compound was inactive in the other large screens; ! = not active in a repeat. The list is not random: actives were taken first. Their share in the collection is about 3.1%. Unless noted, calls follow the shape of the dose curve; as a rule, active = well fitted curve in the direction sought with a large enough effect; inconclusive = small, poorly fitted or top-dose-only effect, or another doubt; inactive = no such curve, though single readings can be large; an effect the other way counts as inactive or inconclusive.

CN(C)c1ccc(/C=N/NC(=O)c2nonc2N)cc1[N+](=O)[O-]	PLK1 PBD inh 27µM
O=C(/C=C/c1ccccc1O)c1ccc(Cl)cc1	VDR inhibitor 35µM (no result: TDP1 inh)
Cc1ccc(CCNC(=O)c2ccc3c(c2)c(C)c(C)n3Cc2ccccc2)cc1	none (no result: PLK1 PBD inh, ASM inhibitor, Tb PFK block)
CCSc1ncc(Cl)c(C(=O)Nc2ccc(S(=O)(=O)N3CCC(C)CC3)cc2)n1	none (no result: PLK1 PBD inh, ASM inhibitor, Tb PFK block)
O=C(/C=C/c1cccc2ccccc12)c1ccncc1	PLK1 PBD inh inconclusive, VDR inhibitor 14µM
Cc1cc(C)c(C#N)c(SCC(=O)c2cccs2)n1	TDP1 inh 50µM
C=CCn1c(NC(=O)c2ccccc2Cl)c(C#N)c2nc3ccccc3nc21	VDR inhibitor 35µM, Pin1 inh inconclusive
O=[N+]([O-])c1cccc(/C=N/NC2=NS(=O)(=O)c3ccccc32)c1	PLK1 PBD inh 27µM
Cc1ccc(S(=O)(=O)c2nnn3c2nc(N2CCC(C)CC2)c2cc(Cl)ccc23)cc1C	none (no result: PLK1 PBD inh, ASM inhibitor, Tb PFK block)
C[C@H]1Cc2c(-c3ccccc3)nc3c(c2CO1)CN(C(=O)c1cccnc1)CC3	none (no result: PLK1 PBD inh, VDR inhibitor, ASM inhibitor, Pin1 inh, Tb PFK block)
CCN(CC)Cc1oc(CO)cc(=O)c1O	TDP1 inh 50µM
CCc1sc(/C=C(/C#N)C(N)=S)cc1[N+](=O)[O-]	PLK1 PBD inh 5.3µM, VDR inhibitor inconclusive
CC(C)c1cnc2c(c1SCC(=O)c1ccc(Cl)cc1)c(=O)n(C)c(=O)n2C	none (no result: PLK1 PBD inh, ASM inhibitor, Tb PFK block)
COC(=O)c1c(OC)cc2c(c1C)Oc1c(Cl)c(O)c(Cl)c(C)c1C(=O)O2	VDR inhibitor 40µM (no result: PLK1 PBD inh, ASM inhibitor, Pin1 inh, Tb PFK block)
C[C@H](NC(=O)OC(C)(C)C)c1nnc(SCc2c(F)cccc2Cl)o1	VDR inhibitor 89µM (no result: PLK1 PBD inh, ASM inhibitor, Tb PFK block)
N#CC1=C2Nc3ccccc3N2C(=O)NC1(c1ccccc1)C(F)(F)F (stereo unspecified)	PLK1 PBD inh 24µM
CSc1cccc(NC(=O)CC(c2ccc(F)cc2)N2Cc3ccccc3C2=O)c1 (stereo unspecified)	none (no result: PLK1 PBD inh, ASM inhibitor, Tb PFK block)
COc1ccc2[nH]c3c(c2c1)CCN1C(=O)C(CC(=O)NCc2ccc(OC)c(OC)c2)C[C@H](C(=O)N2CCOCC2)[C@@]31C (stereo partly specified)	PLK1 PBD inh 27µM
CC(=O)Nc1ccc2c(COC(=O)CC3Sc4ccccc4NC3=O)cc(=O)oc2c1 (stereo unspecified)	TDP1 inh 20µM
N=C1/C(=C/c2ccco2)C(=O)N=C2SC(CC(=O)N3CCCC3)=NN12	PLK1 PBD inh inconclusive, TDP1 inh 20µM, Pin1 inh inconclusive
Cc1cc(C(=O)CN2C(=O)NC3(CCCCC3)C2=O)c(C)n1-c1ccc2c(c1)OCO2	PLK1 PBD inh 24µM, VDR inhibitor inconclusive
Fc1ccc(-c2csc(=S)[nH]2)cc1	PLK1 PBD inh 24µM, VDR inhibitor 79µM
Cc1cccc(C)c1NC(=O)CN1C(=O)S/C(=C\c2cccn2-c2cccc(C(=O)O)c2)C1=O	PLK1 PBD inh 42µM (no result: TDP1 inh, Pin1 inh)
Cc1cc(C)c(NC(=O)c2ccc3c(c2)NC(=O)C(C)S3)c(C)c1 (stereo unspecified)	none
C=CCNC(=O)c1cc(Cl)ccn1	none
CCN(CC)c1ccc(C(=O)N2CCN(Cc3ccccc3)CC2)cc1	PLK1 PBD inh inconclusive
CCCCc1nnc(NC(=O)CN2C(=O)c3ccccc3C2=O)s1	none
Cc1cc(-n2c(C)cc(C(=O)CN3C(=O)NC4(CCCCCC4)C3=O)c2C)no1	none
Cc1ccc2nc(-c3cccc(N)c3)oc2c1	none
O=C(CC1C(=O)NCCN1Cc1cccc(F)c1)NCCCOc1cccnc1 (stereo unspecified)	PLK1 PBD inh 24µM
CN(CCCN1c2ccccc2CCc2ccccc21)CC(=O)c1ccc(Cl)cc1	VDR inhibitor 40µM (no result: PLK1 PBD inh, ASM inhibitor, Pin1 inh, Tb PFK block)
CCN1/C(=C/c2ccc3ccccc3[n+]2CCCS(=O)(=O)[O-])C=Cc2cc(C)ccc21	none (no result: TDP1 inh)
O=C(O)Cn1cc(/C=C2/SC(=O)N(CC(=O)N3CCCCCC3)C2=O)c2ccccc21	PLK1 PBD inh 27µM, VDR inhibitor inconclusive
CCOC(=O)c1c(NC(=O)c2ccc(C)cc2)sc2c1CC(C)(C)OC2	PLK1 PBD inh 24µM, TDP1 inh inconclusive
CN(C(=O)CSc1cn(CC(=O)N2CCOCC2)c2ccccc12)c1ccccc1	PLK1 PBD inh 12µM, VDR inhibitor inconclusive
COc1ccc(C(=O)/C=C/c2ccc(OC)c(O)c2)c(F)c1	VDR inhibitor 89µM, Tb PFK block inconclusive
COc1ccc(-c2nc3ccccc3c(=O)n2Cc2ccccc2)cc1COc1ccc(NC(C)=O)cc1	none (no result: PLK1 PBD inh, VDR inhibitor, ASM inhibitor, Tb PFK block)
COc1ccc(C2Oc3ccccc3C(=O)N2Cc2ccccc2)cc1COc1ccc(NC(C)=O)cc1 (stereo unspecified)	none (no result: PLK1 PBD inh, VDR inhibitor, ASM inhibitor, Tb PFK block)
O=S(=O)(Nc1cccnc1)c1cccnc1	none (no result: TDP1 inh, Tb PFK block)
CCOC(=O)/C(=C/c1ccc(OC(=O)c2ccncc2)cc1)C(C)=O	PLK1 PBD inh inconclusive, VDR inhibitor inconclusive
O=C(Nc1ccc(Br)cc1F)c1ccc2nc(CCc3ccccc3)oc2c1	none (no result: PLK1 PBD inh, ASM inhibitor, Tb PFK block)
Cc1ccc(Cn2c(C)c(CNCCCc3ccccc3)c(C(=O)O)c2C)cc1	none (no result: PLK1 PBD inh, ASM inhibitor, Tb PFK block)
Cc1cc(N2C(=O)C(O)=C(C(=O)c3ccco3)C2c2ccc(Cl)cc2)no1 (stereo unspecified)	none
CC(C)(C)OC(=O)N1C=CCC1CN1C(=O)COCC1=O (stereo unspecified)	none (no result: PLK1 PBD inh, ASM inhibitor, Tb PFK block)
Cc1onc(-c2ccccc2Cl)c1C(=O)N1CCCCC1C (stereo unspecified)	none (no result: TDP1 inh)
Cc1ccc(S(=O)(=O)NNc2c3ccccc3nc3ccc(Cl)cc23)cc1	none (no result: VDR inhibitor, TDP1 inh, ASM inhibitor, Pin1 inh, Tb PFK block)
CC1=CC(=O)C(C(C)C)=C/C1=N\OC(=O)c1cccc2nc(C)oc12	none
CCC1=NN2C(=N)/C(=C\c3ccc(SCc4ccco4)o3)C(=O)N=C2S1	PLK1 PBD inh inconclusive
